Compound activity (PubChem)
Only some compounds are listed: those with a hit (about 1.6% of all), similar ones and a draw of the others.
KCNQ2 block = blocks the rat KCNQ2 potassium channel. O88943. CHO-K1 KCNQ2, FluxOR thallium flux, 20 min; hits give low values. B-score at 10 µM. 1.1% of 310,000 active. AID 2156;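 active = fluorescence ratio B-score at most minus 3 library SDs, with starting brightness B-score within 2 library SDs, cut at about -5.5 in these data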
KCNQ2 enhance = enhances the rat KCNQ2 potassium channel; O88943; CHO-K1 KCNQ2, FluxOR thallium flux fluorescence; hits give high values; B-score at 10 µM; 0.54% of 310,000 active; AID 2239;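 active = fluorescence ratio B-score at least 3 SD of library B-scores, with initial fluorescence B-score within 3 of them, cut at about 5.3 in these data; same plate scores as AID 2156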;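 also: B-score of peak minus minimum over baseline fluorescence ratio after K+ and Tl+ stimulus; positive B-score means potentiation of KCNQ2 with more thallium influx and brighter signal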
KCNQ2 inh conf = confirmation of rat KCNQ2 potassium channel inhibitors. 57% of 1,000 active. activity change, negative = inhibition, % at 10 µM. KCNQ2-expressing cells, thallium flux, inhibition; hits give low values. shares compounds with KCNQ2 block
KCNQ1 spec = human KCNQ1 activity in KCNQ2 inhibitor specificity screen | KCNQ1-expressing cells, FluxOR thallium flux fluorescence; hits give low values | shares compounds with KCNQ2 block | activity change, negative = inhibition, % at 10 µM | 15% of 1,000 active;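 active = activity change at least 3 SD of negative controls below their mean in both duplicate wells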;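 also: CHO cells stably transfected with KCNQ1 and depolarized by potassium stimulus; peak minus minimum fluorescence over baseline after thallium addition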
Target sequence (P51787 whole entry, looked up): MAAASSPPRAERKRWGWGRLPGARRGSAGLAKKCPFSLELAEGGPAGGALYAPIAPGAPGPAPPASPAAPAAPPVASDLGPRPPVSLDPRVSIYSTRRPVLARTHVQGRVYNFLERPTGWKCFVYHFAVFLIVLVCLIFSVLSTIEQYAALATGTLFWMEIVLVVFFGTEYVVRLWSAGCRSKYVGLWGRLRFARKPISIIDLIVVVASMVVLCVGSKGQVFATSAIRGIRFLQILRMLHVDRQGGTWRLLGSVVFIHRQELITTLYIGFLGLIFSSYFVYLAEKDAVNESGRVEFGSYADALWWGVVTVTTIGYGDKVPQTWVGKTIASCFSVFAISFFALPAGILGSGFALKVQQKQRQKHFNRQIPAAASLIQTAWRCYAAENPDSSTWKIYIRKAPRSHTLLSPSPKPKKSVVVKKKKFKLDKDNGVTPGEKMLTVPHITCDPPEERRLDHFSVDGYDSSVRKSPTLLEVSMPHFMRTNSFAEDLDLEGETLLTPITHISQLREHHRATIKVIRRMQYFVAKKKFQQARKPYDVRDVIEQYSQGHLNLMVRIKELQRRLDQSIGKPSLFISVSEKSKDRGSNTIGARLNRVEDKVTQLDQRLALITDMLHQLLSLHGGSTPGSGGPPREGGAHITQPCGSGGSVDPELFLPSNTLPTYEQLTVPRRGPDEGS
CHO Tl ctr = activity in parental CHO cells lacking KCNQ2. activity change, % at 10 µM. shares compounds with KCNQ2 block. thallium flux counter-screen; hits give low values. 14% of 1,000 active
KCNQ2 inh confirm = rat KCNQ2 inhibition confirmed by electrophysiology; 49% of 550 active; shares compounds with KCNQ2 block; calls only at 10 µM; KCNQ2-expressing cells, automated patch clamp current
A number is an active result; i = inactive; nt = no result given; + = active, no number. Unless noted, no rule for the calls is given here.

SMILES	KCNQ2 block	KCNQ2 enhance	KCNQ2 inh conf	KCNQ1 spec	CHO Tl ctr	others
O=C(/C=C/c1ccc([N+](=O)[O-])cc1)NCCSc1ccccc1	i	i	nt	nt	nt
O=C(CCSc1ccc(Cl)c(Cl)c1)NC12CC3CC(CC(C3)C1)C2	-11	i	i	i	i
O=C(Nc1cccnc1Cl)c1cccc(S(=O)(=O)N2CCOCC2)c1	i	i	nt	nt	nt
CC(C)(C)OC(=O)N[C@@H](Cc1ccccc1)c1nnc(S(=O)(=O)Cc2cccc(F)c2)o1	i	nt	nt	nt	nt
Cc1cccc2cc(CN(Cc3ccco3)C(=O)Nc3cccc(C#N)c3)c(Cl)nc12	i	nt	nt	nt	nt
C=CCOc1ccc(CNn2cn[nH]c2=S)cc1	i	i	nt	nt	nt
CCOC(=O)N1CCN(c2nc3ccccc3nc2C(C#N)C(=O)NCCc2ccccc2)CC1 (stereo not given)	-8.7	i	i	i	i
Cc1ccc(S(=O)(=O)Nc2ccc(N=Nc3ccc(O)cc3)cc2)cc1	-8.7	i	i	i	i
CC(C)c1nc2sc3c(=O)[nH]c(=S)[nH]c3c2c2c1CCC2	i	i	nt	nt	nt
Cc1cccc(-c2noc(CN(C(=O)CCc3ccccc3)C(C)C)n2)c1	-8	i	-36%	-36%	-28%	KCNQ2 inh confirm=i
COCCCNCCCCOc1ccc(OCc2ccccc2)cc1	i	i	nt	nt	nt
O=C(O)c1cccc(Nc2ccncc2[N+](=O)[O-])c1	i	nt	nt	nt	nt
CC(=O)NCC(=O)OCC(=O)N1c2ccccc2Sc2ccccc21	i	i	nt	nt	nt
COc1ccc(/C=C(/C(=O)c2cccs2)N2C=CC=CC2=C(C#N)C#N)cc1	-7.9	i	-42%	i	i	KCNQ2 inh confirm=i
CN(C)S(=O)(=O)c1ccc(N2CCCC2)c(C(=O)NNC(=O)COc2ccccc2F)c1	-8.3	i	-22%	i	i	KCNQ2 inh confirm=+
COc1ccc(C=Nc2ccc3[nH]ncc3c2)c(O)c1	i	nt	nt	nt	nt
CCCN1C(=O)c2ccccc2NC1c1ccc(Cl)c(Cl)c1 (stereo not given)	i	nt	nt	nt	nt
COC(=O)CN1C(=O)Nc2ccc(Cl)cc2C1c1ccccc1 (stereo not given)	i	i	nt	nt	nt
Cn1c(SCc2ccccc2)nc(N)c(N=O)c1=O	i	nt	nt	nt	nt
CCN1CCc2c(C#N)c(N3CCCCC3)nc(N3CCOCC3)c2C1	i	nt	nt	nt	nt
CCOc1cc2c3c(c1)C(C)=CC(C)(C)N3C(=O)C2=O	i	i	nt	nt	nt
C=CCN(CC=C)C(=O)c1ccc(OC2CCN(C(C)=O)CC2)c(OC)c1	i	i	nt	nt	nt
Cc1ncccc1C(=O)N1CCCC(CNC(=O)C2(c3ccc(Cl)cc3)CC2)C1 (stereo not given)	i	nt	nt	nt	nt
Clc1ccc(-c2nc3cc(CN4CCCCC4)ccc3o2)cc1	i	nt	nt	nt	nt
CCNC(=O)CSc1nnc(C2CC2)n1-c1ccccc1	i	nt	nt	nt	nt
SMILES	KCNQ2 block	KCNQ2 enhance	KCNQ2 inh conf	KCNQ1 spec	CHO Tl ctr	others
COc1cccc(CN=C2Nc3ccccc3CS2)c1	i	nt	nt	nt	nt
O=C(N1CCN(c2ccccc2)CC1)C12CC3CC(CC(C3)C1)C2	i	nt	nt	nt	nt
Cc1ccc(Sc2c(CO)c(-c3ccccc3)nn2C)cc1	i	nt	nt	nt	nt
CCOC(=O)N1CCC(n2c(SCC(=O)NCCC3=CCCCC3)nc3ccccc3c2=O)CC1	-7.5	i	i	i	i
Oc1ccccc1N=Nc1nc(-c2ccccc2)c(-c2ccccc2)[nH]1	-6.6	i	i	i	i
CC(C)CC(=O)/C=C/n1c(=S)oc2ccccc21	i	i	nt	nt	nt
COc1cc(/C=C/C(=O)N(Cc2ccccc2)c2ccccn2)cc(OC)c1OC	-7.9	i	-29%	i	i	KCNQ2 inh confirm=+
CC(NC(=S)NNS(=O)(=O)c1cccc([N+](=O)[O-])c1)c1ccccc1 (stereo not given)	i	nt	nt	nt	nt
Cc1cccc(C(=O)N2CCN(Cc3nc4sc5c(c4c(=O)[nH]3)CCCC5)CC2)c1	i	i	nt	nt	nt
Cc1nn(-c2ccccc2)c(Cl)c1/C=N/NC(=O)OC(C)(C)C	i	nt	nt	nt	nt
Cc1ccc(C)c(N2CCN(C(=O)c3ccc4c(c3)c(C)c(C)n4C)CC2)c1	-6.6	i	i	i	i
Cc1c(N2C(=O)/C(=C/c3ccccc3)SC2=S)c(=O)n(-c2ccccc2)n1C	i	i	nt	nt	nt
CC(=O)N1N=C(c2ccccc2)CC1c1ccc(F)cc1 (stereo not given)	i	nt	nt	nt	nt
O=[N+]([O-])c1ccc(Cl)c(/C=N/N2CCN(Cc3ccccc3Cl)CC2)c1	-7.24	i	i	i	i
Cc1cc(CN2CCCC(C(=O)Nc3cccc(-n4cccn4)c3)C2)cc(C)c1O (stereo not given)	i	nt	nt	nt	nt
c1ccc(OCCCCN2CCCCC2)cc1	i	nt	nt	nt	nt
CC1CCC(C(C)C)C(OC(=O)COC(=O)c2cc(O)ccc2N)C1 (stereo not given)	i	i	nt	nt	nt
COc1ccc(NC(=O)c2cn(-c3ccccc3)nc2-c2ccncc2)cc1	i	nt	nt	nt	nt
CCOc1ccccc1NC(=O)Cn1c(=O)n(-c2ccc(OC)cc2OC)c(=O)c2c(C)c(C(=O)N(CC)CC)sc21	i	nt	nt	nt	nt
CCCc1cc(C(=O)N(C2CCCCC2)C2CCCCC2)no1	-7.42	i	i	i	i
O=c1oc2ccccc2c(O)c1Sc1ccc(Cl)cc1	i	nt	nt	nt	nt
COc1ccc(CCNc2ncnc3cc(OC)c(OC)cc23)cc1OC	i	i	nt	nt	nt
C=CCN1C(=O)c2ccccc2NC1c1cc(Br)cs1 (stereo not given)	i	nt	nt	nt	nt
CCNC1=C(Cl)C(=O)c2ccccc2C1=O	i	i	nt	nt	nt
O=C(N/C=C\c1ccccc1)NCc1ccc(Cl)cc1	-7	i	i	i	i
SMILES	KCNQ2 block	KCNQ2 enhance	KCNQ2 inh conf	KCNQ1 spec	CHO Tl ctr	others
Cc1cc(CN(C)C)c(O)c(C2(C)CCCCC2)c1	-9.1	i	i	i	i
Cc1ccc(Nc2nc(-c3ccccc3)cs2)nc1	i	i	nt	nt	nt
CCCN(CCC)C(=O)c1cc(-c2ccc3c(c2)OCO3)nc2ccccc12	-8.5	i	-26%	i	i	KCNQ2 inh confirm=+
CC#CC(=O)N1CCC(CO)(CCc2ccccc2)CC1	i	nt	nt	nt	nt
COc1ccc(C(=O)Cn2c(=N)n(C)c3ccccc32)cc1	i	nt	nt	nt	nt
CCN(CC(=O)NCc1ccc(Cl)cc1)C(=O)CSc1cc(C)ccc1C	-8.2	i	-22%	i	i	KCNQ2 inh confirm=+
COc1cccc(-c2cc3nc(-c4ccccc4)cc(N4CCC5(CC4)OCCO5)n3n2)c1	-8.41	i	-31.5%	i	i	KCNQ2 inh confirm=i
N#Cc1nc(COc2ccc(Cl)cc2)oc1N1CCN(Cc2ccccc2)CC1	-6.9	i	-24%	i	i	KCNQ2 inh confirm=i
CSCCC(NC(=O)COc1ccccc1)C(=O)N1CCCC(C(F)(F)F)C1 (stereo not given)	-7	i	i	i	i
C/C(=N\Nc1ccc(C(F)(F)F)cn1)c1ccncc1	i	i	nt	nt	nt
O=[N+]([O-])c1cccc(OCCN2CCC(Cc3ccccc3)CC2)c1	-8.2	i	i	i	i
O=c1cc(Cn2ccnc2)c2cc(O)ccc2o1	i	nt	nt	nt	nt
Cc1ccc(NC(=O)N2N=C(c3ccc(F)cc3)CC2c2ccc(F)cc2)cc1 (stereo not given)	-7.9	i	i	i	i
